Measurements reported in PubChem BioAssay (NCATS).
Where “and” joins values, the source holds several entries; their conditions need not be identical. Equal entries are not always repeated. Inconclusive results are not listed. Calls of active or inactive are those of the source. Calls come from the whole dose curve; as a rule, active = well fitted curve in the direction sought with a large enough effect; inconclusive = small, poorly fitted or top-dose-only effect, or another doubt; inactive = no such curve, though single readings can be large; an effect the other way counts as inactive or inconclusive.

Experiments:
[1] = qHTS assay for measurement of the activity of small molecule inhibitors on Zika virus induced Caspase-3 activity in human iPSC derived neural progenitor cells (hNPCs) (AID 1224857); note: nearly all actives have a fitted effect of over 65% in size
Procedure, shortened: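 Quantitative HTS format: human iPSC neural progenitors, 1 h compound pretreatment, ZIKV 2 FFU/cell for 6 h at 37 C. Percent inhibition derived from luminescent caspase-3/7 signal between uninfected and infected controls.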

[2] = qHTS assay for measurement of the activity of small molecule inhibitors on Zika virus induced Caspase-3 activity in human astrocytoma cells (AID 1224859)
Procedure, shortened: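 Readout is luminescence from Caspase-Glo 3/7 added after a 6 h ZIKV infection (2 FFU/cell) of compound-pretreated (1 h) SNB-19 cells; data expressed as % inhibition versus uninfected and infected wells.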

[3] = qHTS Screen of the MIPE 4.0 Collection Against Ewings Sarcoma (TC71) (AID 1259253); note: nearly all actives have a fitted effect of over 40% in size; note: potency is the fitted concentration of half-maximal effect
Procedure, shortened: (§1)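 CellTiter-Glo luminescence after 48 h compound exposure (titration) gave viability; percent activity used DMSO-treated cells as no inhibition and medium-only wells as full inhibition. Cells grown in RPMI/5% FBS, dosed 4 h post-seeding.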

[4] = qHTS Screen of the MIPE 4.0 Collection Against Ewings Sarcoma (EW8) (AID 1259255); note: nearly all actives have a fitted effect of over 35% in size; note: potency is the fitted concentration of half-maximal effect
Procedure, shortened: as §1

[5] = qHTS Screen of the MIPE 4.0 Collection Against Ewings Sarcoma (TC32) (AID 1259256); note: nearly all actives have a fitted effect of over 45% in size; note: potency is the fitted concentration of half-maximal effect
Procedure, shortened: as §1

[6] = P-glycoprotein substrates identified in KB-3-1 adenocarcinoma cell line, qHTS therapeutic library screen (AID 1346986); note: nearly all actives have a fitted effect of over 60% in size;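 note: potency is the fitted concentration of half-maximal effect; potency is for cytotoxicity meaning loss of cell viability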
Procedure, shortened: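 Dose-response cytotoxicity, KB-3-1 vs P-gp-high KB-8-5-11, no colchicine in assay medium. Read: CellTiter-Glo at 72 h.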

[7] = P-glycoprotein substrates identified in KB-8-5-11 adenocarcinoma cell line, qHTS therapeutic library screen (AID 1346987); note: nearly all actives have a fitted effect of over 65% in size; note: potency is the fitted concentration of half-maximal effect
Procedure, shortened: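 In this qHTS, P-gp-rich KB-8-5-11 cells received library compounds across a concentration range. Viability was quantified by luminescence after 72 h at 37 degree C.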

[8] = Identifying Small Molecule Inhibitors of Pancreatic Cancer Stem Cells (SN12C, Adherent) (AID 1259358);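 note: potency is the fitted concentration of half-maximal effect; cell survival measured after 48 h of compound exposure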
Procedure, shortened: (§2)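 Cytotoxicity read by CellTiter-Glo luminescence after 48 h compound exposure at 37C; percent activity scaled between DMSO-treated cells and cell-free wells. Spheroid formats used cells pre-formed 14 days in stem cell media on hydrogel.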

[9] = qHTS Screen of the MIPE 4.0 Collection Against Ewings Sarcoma (RDES) (AID 1259252); note: potency is the fitted concentration of half-maximal effect; nearly all actives have a fitted effect of over 35% in size
Procedure, shortened: as §1

[10] = NS1 protein of Zika virus - qHTS assay to identify small molecule inhibitors in human HEK 293 cells (AID 1347053); note: nearly all actives have a fitted effect of over 55% in size; note: potency is the fitted concentration of half-maximal effect
Procedure, shortened: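 Readout was TR-FRET using paired anti-NS1 antibodies after 24 h infection of HEK 293 cells with ZIKV MR766 (MOI = 0.5). Compound preceded virus by 1 h; reduced signal reflects lower NS1 expression.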

[11] = Identifying Small Molecule Inhibitors of Pancreatic Cancer Stem Cells (A2780, Spheroid) (AID 1259357); conditions: Potency: A2780 spheroid viability;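 note: compound exposure lasted 48 h before the ATP luminescence read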; note: potency is the fitted concentration of half-maximal effect
Procedure, shortened: (§3)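 Adherent (2D) versus sphere (3D) formats; spheres generated 14 d in SCM beforehand. Compound transferred by pin tool after 4 h, 48 h incubation, CellTiter-Glo endpoint.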

[12] = Identifying Small Molecule Inhibitors of Pancreatic Cancer Stem Cells (Panc1, Spheroid) (AID 1259359);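 note: potency is the fitted concentration of half-maximal effect; compound exposure lasted 48 h before reading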
Procedure, shortened: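 Spheroids grown 14 days in stem cell media on hydrogel-coated nonadherent plates; 2D lines seeded directly. Compounds added after 4 h attachment, 48 h at 37C, 5% CO2; CellTiter-Glo luminescence normalized to DMSO (no inhibition) and no-cell wells (full inhibition).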

[13] = Identifying Small Molecule Inhibitors of Pancreatic Cancer Stem Cells (SN12C, Spheroid) (AID 1259360); conditions: Potency: SN12C spheroid viability; note: potency is the fitted concentration of half-maximal effect
Procedure, shortened: as §3

[14] = Identifying Small Molecule Inhibitors of Pancreatic Cancer Stem Cells (A278, Adherent) (AID 1259361); note: nearly all actives have a fitted effect of over 35% in size
Procedure, shortened: as §2

[15] = Identifying Small Molecule Inhibitors of Pancreatic Cancer Stem Cells (Panc1, Adherent) (AID 1259362); conditions: Potency: viability; note: potency is the fitted concentration of half-maximal effect
Procedure, shortened: as §3

c1nc2nc(Nc3ccc(N4CCOCC4)cc3)nc(NC3CCCCC3)c2[nH]1
inactive: Potency [1] | Potency [2]
active: Potency [3] 2.64 µM | Potency [4] 2.35 µM | Potency [5] 1.87 µM | Potency [6] 1.3 µM | Potency [7] 5.26 µM and 632 nM and 1.16 µM

CCN1CCN(Cc2ccc(-c3cc4c(N[C@H](C)c5ccccc5)ncnc4[nH]3)cc2)CC1
active: Potency [3] 0.0053 µM | Potency [4] 0.0332 µM | Potency [8] 23.5 µM
inactive: Potency [1] | Potency [2] | Potency [7]

CCn1cc(-c2ccnc3[nH]c(-c4cccc(CN(C)C)c4)cc23)c(-c2ccc(NC(=O)N(C)C)cc2)n1
inactive: Potency [2]
active: Potency [9] 7.43 µM | Potency [3] 3.72 µM | Potency [4] 0.0469 µM | Potency [5] 0.0469 µM

Cc1cc(Nc2cc(CN3CCOCC3)c3nc(C)c(Cc4ccc(Cl)cc4F)n3n2)n[nH]1
inactive: Potency [1]
active: Potency [9] 16.6 µM | Potency [3] 14.8 µM | Potency [4] 3.32 µM | Potency [5] 3.72 µM | Potency [7] 13.2 µM and 16.4 µM

Cc1cc(Nc2nc(N[C@@H](C)c3ccc(F)cc3)c(C#N)cc2F)n[nH]1
active: Potency [3] 13.2 µM | Potency [4] 1.05 µM | Potency [5] 1.32 µM | Potency [7] 935 nM and 580 nM
inactive: Potency [1] | Potency [2] | Potency [10]

CC(C)c1ccc(Cn2ccc3c4c(N)nc(NC5CC5)nc4ccc32)cc1
active: Potency [9] 9.35 µM | Potency [3] 1.05 µM | Potency [4] 3.32 µM | Potency [5] 1.32 µM | Potency [11] 14.8 µM | Potency [8] 7.43 µM | Potency [12] 5.26 µM | Potency [13] 8.33 µM | IC50 (viability decrease) [14] 332 nM | Potency [15] 743 nM | Potency [7] 1.18 µM | Potency [10] 3.32 µM
inactive: Potency [2]

CC(NCc1ccc2c(c1)nc(NC(=O)c1ccc(-c3cn[nH]c3)s1)n2CC(C)(C)O)C(C)(C)C (stereo unspecified)
active: Potency [9] 0.469 µM | Potency [3] 0.332 µM | Potency [4] 0.469 µM | Potency [5] 0.372 µM | Potency [8] 0.296 µM | Potency [12] 0.166 µM | Potency [13] 0.469 µM | Potency [7] 4.18 µM | Potency [10] 4.69 µM
inactive: Potency [1]

COc1ccc(-n2nc(C(N)=O)c3c2C(=O)N(c2ccc(N4CCCCC4=O)cc2)CC3)cc1
inactive: Potency [1] | Potency [2] | Potency [3] | Potency [4] | Potency [5] | Potency [7] | Potency [10]

COc1cc(Nc2ncc(F)c(Nc3ccc4c(n3)N(COP(=O)(O)O)C(=O)C(C)(C)O4)n2)cc(OC)c1OC
inactive: Potency [1] | Potency [2] | Potency [10]
active: Potency [3] 16.6 µM | Potency [4] 7.43 µM | Potency [7] 1.66 µM and 2.31 µM and 13 µM

CCCCCCCCCC(=O)N[C@@H](Cc1c[nH]c2ccccc12)C(=O)N[C@H](CC(N)=O)C(=O)N[C@@H](CC(=O)O)C(=O)N[C@@H]1C(=O)NCC(=O)N[C@@H](CCCN)C(=O)N[C@@H](CC(=O)O)C(=O)N[C@H](C)C(=O)N[C@@H](CC(=O)O)C(=O)NCC(=O)N[C@H](CO)C(=O)N[C@@H]([C@@H](C)CC(=O)O)C(=O)N[C@@H](CC(=O)c2ccccc2N)C(=O)O[C@@H]1C
inactive: Potency [1] | Potency [2] | Potency [3] | Potency [4] | Potency [5] | Potency [6] | Potency [7] | Potency [10]

CCN(CC)CCCCNc1ncc2cc(-c3cc(OC)cc(OC)c3)c(NC(=O)NC(C)(C)C)nc2n1
active: Potency [3] 16.6 µM | Potency [4] 18.7 µM | Potency [8] 14.8 µM | Potency [12] 18.7 µM | IC50 (viability decrease) [14] 5260 nM | Potency [6] 23.1 µM
inactive: Potency [1] | Potency [2]

C=CC(=O)N1CCC[C@@H](n2nc(-c3ccc(Oc4ccccc4)cc3)c3c(N)ncnc32)C1
active: Potency [9] 20.9 µM | Potency [3] 29.6 µM | Potency [4] 23.5 µM | Potency [5] 18.7 µM
inactive: Potency [1] | Potency [11]

CCCNC(=O)Nc1ccc(Oc2ncnc3cc(OC)c(OC)cc23)cc1Cl
inactive: Potency [1] | Potency [2] | Potency [3] | Potency [4] | Potency [5] | Potency [7] | Potency [10]
